Reference: PubChem BioAssay (EPA / NIEHS)
Active and inactive are the calls of the source. Rule for the calls: active = hit-call score of the fitted dose curve at least 0.9, where 1 is the maximum; inactive = score below 0.9.

Assay: IUF_NPC3_neuronal_differentiation_120hr: Leibniz Research Institute for Environmental Medicine (IUF) 120-hour Neuronal Differentiation Assay (NPC3) (AID 2284301)
Summary of the method: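 Neuronal differentiation of primary human neural progenitors measured by high-content imaging: percent TUBB3+ of Hoechst+ nuclei within migrated area at 120 h, seven-point serial dilution plus solvent control, gain or loss relative to DMSO.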

SMILES | AC50 | outcome
CCNC(=O)NC(=O)C(C#N)=NOC | 318 nM (active) | 
CS(=O)(=O)c1ccc(C(=O)C2C(=O)CCCC2=O)c([N+](=O)[O-])c1 |  | inactive
CC1(C)C(C=C(Cl)Cl)C1C(=O)OC(C#N)c1cccc(Oc2ccccc2)c1 (stereo unspecified) |  | inactive
COC(=O)N(C(=O)N1CO[C@@]2(C(=O)OC)Cc3cc(Cl)ccc3C2=N1)c1ccc(OC(F)(F)F)cc1 |  | inactive
O=C(Nc1ccccc1-c1ccc(Cl)cc1)c1cccnc1Cl |  | inactive
N#CN=C1SCCN1Cc1ccc(Cl)nc1 |  | inactive
COP(=S)(OC)SCn1nnc2ccccc2c1=O |  | inactive
C=C(C)CN(CC)c1c([N+](=O)[O-])cc(C(F)(F)F)cc1[N+](=O)[O-] |  | inactive
CS(=O)(=O)c1cc(C(F)(F)F)ccc1C(=O)c1cnoc1C1CC1 |  | inactive
CO/N=C(/C1=NOCCO1)c1ccccc1Oc1ncnc(Oc2ccccc2Cl)c1F |  | inactive
CCOP(=O)(OCC)Oc1nc(Cl)c(Cl)cc1Cl |  | inactive
CNC(=O)Oc1cccc2ccccc12 |  | inactive
CCSC(=O)N1CCCCCC1 |  | inactive
CC(C)(C)C(=O)C(Oc1ccc(Cl)cc1)n1cncn1 (stereo unspecified) |  | inactive
CN/C(=N\[N+](=O)[O-])NCc1cnc(Cl)s1 |  | inactive
Cc1c(COC(=O)[C@@H]2[C@H](/C=C(\Cl)C(F)(F)F)C2(C)C)cccc1-c1ccccc1 |  | inactive
